# Measured values as given in PubChem BioAssay AID1020 (Sanford-Burnham Center for Chemical Genomics, 2008).
# Out of some 200,000 compounds screened, about 240 (0.12%) were called active. This is one part of a sample in which actives are shown more often than they occur. Cut-off read from the data, not from the text of the source: active = inhibition above about 50%; inactive = the rest.
# System: glucose-6-phosphate dehydrogenase [Leuconostoc mesenteroides]
# Assay: bacterial G6PDH enzyme inhibition, coupled readout – biochemical, Leuconostoc mesenteroides enzyme, counter-screen for G6PDH-coupled screening assays (AID 1020)
# Details: Purified L. mesenteroides G6PDH, diaphorase/resazurin coupled fluorescence, 45 min; at 5 µM; stronger effect = higher value
row,SMILES,inhibition
1,CCOc1ccccc1N1CCN(C(=O)COc2ccc3c(C)cc(=O)oc3c2)CC1,1.2% (inactive)
2,O=C(/C=C/c1ccc(Cl)cc1)Nc1ccc(Br)cn1,7.2% (inactive)
3,Cc1ccc(SCCC(=O)Nc2cc(C)on2)cc1,6.5% (inactive)
4,CCOC(=O)C1=C(C)OC(N)=C(C#N)C1c1cncc(-c2ccc(F)cc2)c1 (configuration not stated),14.8% (inactive)
5,CCC1CCCCN1C(=S)Nc1ccc(SC(F)F)cc1 (configuration not stated),-14.7% (inactive)
6,O=C(N/N=C/c1ccco1)c1ccc(C(=O)N/N=C/c2ccco2)o1,2.5% (inactive)
7,Cc1ccc(C2=NN(C(=O)CSc3nc(N)cc(N)n3)C(c3ccco3)C2)cc1 (configuration not stated),-0.7% (inactive)
8,CCOC(=O)c1c(C)[nH]c(C2=NNC(=NC(C)COC)SC2)c1C (configuration not stated),-0.8% (inactive)
9,Cc1cc(C)cc(C(=O)N2CCN=C2SCc2ccc([N+](=O)[O-])cc2)c1,-0.2% (inactive)
10,COC(=O)CC(=O)N1CCN(c2ccc(Cl)c(Cl)c2)CC1,-3.9% (inactive)
11,C/C(=N\NC(=O)CNC(=O)C(c1ccccc1)c1ccccc1)c1ccc(C)cc1,11.2% (inactive)
12,Cc1cccc(-n2c(SCC(N)=O)nc3c(c2=O)C2(CCCCC2)Cc2ccccc2-3)c1,7.9% (inactive)
13,CCOc1cc(C(=O)OCC(=O)Nc2cccc(C)c2)ccc1OCC(=O)N1CCOCC1,-19.1% (inactive)
14,C=CCN(CC=C)S(=O)(=O)c1ccc(C(=O)Nc2nc3c(s2)CCc2ccccc2-3)cc1,8.4% (inactive)
15,CCN1CCN(C(=O)c2ccc(CN(c3ccc(C)c(C)c3)S(C)(=O)=O)cc2)CC1,4.1% (inactive)
16,O=C(COC(=O)c1cnccn1)Nc1cccc2ccccc12,4.3% (inactive)
17,O=C(COc1cc(Cl)c(Cl)cc1Cl)NCCc1ccccn1,12.4% (inactive)
18,O=C(N/N=C/c1sc(N2CCCCC2)nc1-c1cccs1)c1cccnc1,0.4% (inactive)
19,Cc1cc(NS(=O)(=O)c2ccc(NC(=S)NC(=O)c3ccc(F)cc3Cl)cc2)no1,7.4% (inactive)
20,Cc1cccc(OCCC(=O)Nc2cc(S(=O)(=O)N3CCCCC3)ccc2N2CCOCC2)c1,5.4% (inactive)
21,CCOc1ccc(C(=O)Nc2cccc(-c3ccc4nncn4n3)c2)cc1,2.6% (inactive)

row,SMILES,inhibition
1,O=C(CSc1ccc(-c2ccco2)nn1)NCc1ccc2c(c1)OCO2,6.1% (inactive)
2,CN(C(=O)CSc1nncc2ccccc12)C1CCCCC1,-2.2% (inactive)
3,Cc1onc(-c2ccccc2)c1C(=O)N1CCOCC1,17.6% (inactive)
4,CCNC(=S)N(CCc1c(C)[nH]c2ccc(C)cc12)Cc1ccco1,13.2% (inactive)
5,CCOc1ccccc1NC(=O)C1CCCN(C(=O)Nc2ccccc2)C1 (configuration not stated),4.5% (inactive)
6,N#Cc1ncc(C(F)(F)F)cc1Oc1cccnc1,1.5% (inactive)
7,CCC(C)(C)NC(=O)C1c2ccccc2Oc2ccccc21,3.6% (inactive)
8,O=C1CSC(=S)N1/N=C/c1ccc(O)c([N+](=O)[O-])c1,5.2% (inactive)
9,CC(C)(C)N(CC#CCC(O)(c1ccccc1)C1CCCC1)CCO (configuration not stated),13.4% (inactive)
10,NC1=NN(c2cccc(C(=O)O)c2)C(=O)C1,19.2% (inactive)
11,CCOC(=O)c1ccc[n+](CC(=O)Nc2ccccc2OC(F)F)c1,6.3% (inactive)
12,CC(=O)Nc1ccc(S(=O)(=O)N(CCc2ccccc2)CC(=O)N/N=C/c2ccc(C(=O)O)cc2)cc1,6.2% (inactive)
13,COc1ccc(Cl)cc1NC(=O)CNc1ccccc1F,-1.9% (inactive)
14,O=C(COC(=O)c1cc2c(s1)CCCC2)NCc1ccccc1Cl,-30.3% (inactive)
15,O=C(c1ccccc1-c1ccccc1)N1CCOCC1,1.2% (inactive)
16,Cc1ccc(S(=O)(=O)N(CC(=O)Nc2cccc([N+](=O)[O-])c2)Cc2ccc(Cl)cc2)cc1,-21.7% (inactive)
17,COc1ccc(CC2(CO)CCN(Cc3cnn(C)c3)CC2)cc1,0.2% (inactive)
18,C=CCn1c(CCNC(=O)c2cccs2)n[nH]c1=S,10.1% (inactive)
19,Cc1nc2ccccc2nc(C)c1=NOCc1ccc(Cl)cc1Cl,-13.7% (inactive)
20,COc1ccc2c(c1)c(=O)c(C(=O)c1ccc(Cl)cc1)cn2CC(=O)Nc1ccc(F)cc1,-1.7% (inactive)
21,Oc1c(C(c2ccccn2)N2CCOCC2)ccc2cccnc12 (configuration not stated),50.6% (active)

row,SMILES,inhibition
1,CCOC(=O)N1CCN(C(c2cccnc2)c2ccc3cccnc3c2O)CC1 (configuration not stated),23.8% (inactive)
2,COC(=O)c1ccc(NC(=O)CSc2nncc3ccc(OC)c(OC)c23)cc1,2.5% (inactive)
3,CCOc1ccc(C(c2c(C)[nH][nH]c2=O)c2c(C)[nH][nH]c2=O)cc1OCC,12.1% (inactive)
4,CC(/C=C/c1ccccc1)=N\NC(=O)C1CC1(C)c1ccccc1 (configuration not stated),5.3% (inactive)
5,O=C(COc1ccc(S(=O)(=O)NCc2ccccc2)cc1)N1CCOCC1,4.2% (inactive)
6,O=C(COc1ccc(NC(=O)c2ccccc2[N+](=O)[O-])cc1)c1ccc(F)cc1,8.6% (inactive)
7,Cc1nc2scc(-c3cccs3)c2c(=O)n1N,0% (inactive)
8,OC(COCc1ccco1)CN1CCN(c2ccccc2)CC1 (configuration not stated),12.4% (inactive)
9,COC(=O)c1c(NC(=O)COC(=O)[C@@H](NS(=O)(=O)c2ccccc2)C(C)C)sc2c1CCC2,-20.8% (inactive)
10,Cc1ccc(O)c(-c2cc(C(=O)Nc3c(C)n(C)n(-c4ccccc4)c3=O)[nH]n2)c1,4% (inactive)
11,Cc1nc2sc(C(c3ccco3)N3CCOCC3)c(O)n2n1 (configuration not stated),-0.1% (inactive)
12,CCn1c(=S)[nH]c2sc3c(c2c1=O)CCCCC3,-4.4% (inactive)
13,C/C(=N\OC(=O)c1ccccc1)c1c(C)nc2cc(C)ccn12,1.1% (inactive)
14,CCOC(=O)C(C)Oc1cccc2c(=O)n(CC(=O)NCCc3ccc(OC)c(OC)c3)ccc12 (configuration not stated),12.1% (inactive)
15,CCOC(=O)c1oc2c(CN3CCN(C)CC3)c(O)ccc2c(=O)c1-c1ccc(Br)cc1,-12.6% (inactive)
16,C/C(Cc1ccccc1)=N\NC(=O)CNC(=O)c1cccc(Br)c1,8.4% (inactive)
17,CS(=O)(=O)c1ccc2nc(NC(=O)c3ccc(Cl)nc3)sc2c1,-4.6% (inactive)
18,CCc1nc(C)cn1S(=O)(=O)c1cc([N+](=O)[O-])ccc1Cl,6.7% (inactive)
19,CCOc1cc(NS(=O)(=O)c2ccc(OC)cc2)c(OCC)cc1NC(C)=O,6.7% (inactive)
20,CN1CCN(CC#CCC2(O)c3ccccc3-c3ccccc32)CC1,4.1% (inactive)
